# Pf Dd2 inh = inhibitors of Plasmodium falciparum Dd2 growth; P. falciparum Dd2 growth, SYBR Green, 72 h; hits give low values; activity change, % at 10 µM; 2.3% of 94,000 active; in the data active = activity change below about -80%; inconclusive = no clear call, values can overlap the other calls
# T cruzi growth-1 = T. cruzi proliferation inhibition; 5.9% of 77,000 active; inhibition, % at 8.34 µM; AID 624255; T. cruzi beta-gal in NIH3T3, GalScreen luminescence, 90 h;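 active = mean inhibition above about 93%, with at least 55% of replicates each passing it, limit read from the data, passing the limit was not always enough; inconclusive = only one of those two conditions holds; inactive = neither condition holds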
# C diff HTS = inhibitors of Clostridium difficile growth. 0.25% of 86,000 active. growth activity, negative = inhibition, % at 16 µg/mL (by protocol). Clostridium difficile clinical isolate growth, OD600, 24 h; hits give low values;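 active = mean growth activity at or below -80% and every replicate also at or below -80%; inconclusive = mean at or below -80% but some replicate above -80%; inactive = mean growth activity above -80%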;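 note: 0% = DMSO wells and -100% = levofloxacin 16 µg/mL wells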
# T cruzi growth-2 = inhibitors of T. cruzi proliferation; 72% of 5,600 active; shares compounds with T cruzi growth-1; inhibition, % at 8.35 µM; T. cruzi beta-gal in NIH3T3, GalScreen luminescence, 90 h; AID 651739;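 active = mean replicate inhibition above about 95% and at least 55% of replicates individually reaching it, limit read from the data; inconclusive = only one of the two criteria is met; inactive = neither criterion is met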
# T cruzi growth-3 = Trypanosoma cruzi proliferation inhibition. shares compounds with T cruzi growth-1. T. cruzi beta-gal in NIH3T3, GalScreen luminescence, 90 h. inhibition, % at 2.09 µM. 21% of 5,600 active. AID 651740;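 active = mean inhibition above about 95%, with at least 55% of replicates also reaching it, limit read from the data; inconclusive = meets just one of the two conditions; inactive = meets neither condition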;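 note: plate controls were neutral control median for no effect and positive control median for full effect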
# NIH3T3 tox = kills mouse NIH/3T3 fibroblasts; shares compounds with T cruzi growth-1; NIH/3T3 viability, CellTiter-Glo ATP luminescence, 90 h; cytotoxicity (signal decrease), % at 8.35 µM; 14% of 5,600 active; AID 651742;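 active = mean signal decrease across replicates above about 35% based on untreated-well scatter, with enough replicates individually passing, limit read from the data; inconclusive = no rule stated though some were filed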;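 note: 0% = median of neutral control wells and 100% = median of positive control wells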
# NIH3T3 tox 2 = kills mouse NIH/3T3 fibroblasts | NIH/3T3 viability, CellTiter-Glo ATP luminescence, 90 h | shares compounds with T cruzi growth-1 | AID 651744 | 56% of 5,600 active | inhibition, % at 24.9 µM;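 active = mean loss of cell viability signal at or above a set limit, and enough replicates individually reaching it; inconclusive = meets only the mean limit or only the replicate share; inactive = meets neither condition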;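 note: 0% = median of neutral control wells and 100% = median of positive control wells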
# * marks the source's active call; other numbers are inactive results; ? = inconclusive; nt = not tested or not shown. Hits are enriched below; roughly 6.8% of the tested compounds scored in any of these assays.
SMILES,Pf Dd2 inh,T cruzi growth-1,C diff HTS,T cruzi growth-2,T cruzi growth-3,NIH3T3 tox,NIH3T3 tox 2
CC(C)NC(=O)Nc1ccc2c(c1)CC(=O)N([C@H](C)CO)C[C@H](C)[C@H](CN(C)S(=O)(=O)c1cn(C)cn1)O2,27,-17,-1,nt,nt,nt,nt
COc1ccc(S(=O)(=O)N2C[C@H](O)COC[C@H]3O[C@H](CC(=O)NCc4ccc(Cl)c(Cl)c4)CC[C@@H]32)cc1,8,?,-2,84,5,12,44*
CCCC#Cc1cnc2c(c1)C(=O)N([C@@H](C)CO)C[C@@H](C)[C@@H](CN(C)C(=O)CN1CCOCC1)O2,33,-1,7,nt,nt,nt,nt
CO[C@@H]1CN(C)C(=O)c2cc(NC(=O)C3CCCC3)ccc2OC[C@H](C)N(C(=O)CC2CC2)C[C@H]1C,-13,1,nt,nt,nt,nt,nt
C[C@H](CO)N1C[C@H](C)[C@H](CN(C)Cc2ccc(Cl)c(Cl)c2)Oc2ccc(NC(=O)Nc3ccc(C(F)(F)F)cc3)cc2C1=O,-5,103*,28,98*,109*,33,108*
C[C@@H]1CCCCO[C@@H](CN(C)S(=O)(=O)c2ccc(Cl)cc2)[C@H](C)CN([C@H](C)CO)C(=O)c2cc(NS(=O)(=O)c3cccs3)ccc2O1,nt,?,-7,105*,86,-11,-10
C[C@H]1CN([C@@H](C)CO)C(=O)c2cc(C#CCc3ccccc3)cnc2O[C@@H]1CN(C)C(=O)C1CCCCC1,-83*,?,10,96*,55,-10,97*
O=C(c1ccccn1)N1CC[C@H]2[C@H](CO)Nc3ccc(C#Cc4cccnc4)cc3[C@H]21,-20,77,3,nt,nt,nt,nt
C[C@@H]1CN([C@@H](C)CO)C(=O)c2cc(NC(=O)Cc3ccccc3)ccc2O[C@@H](C)CCCCO[C@@H]1CN(C)C(=O)CCCN(C)C,35,nt,1,nt,nt,nt,nt
C[C@@H]1CCCCO[C@H](CN(C)Cc2ccccc2)[C@H](C)CN([C@@H](C)CO)C(=O)c2cc(NC(=O)Nc3ccccc3)ccc2O1,-72,nt,nt,nt,nt,nt,nt
O=C(C[C@H]1CC[C@H]2[C@@H](COC[C@H](O)CN2Cc2ccccc2)O1)N[C@@H]1CCN(Cc2ccccc2)C1,-50,98*,1,99*,47,2,9
C[C@H](O)C#Cc1ccc([C@H]2[C@H]3CN(S(=O)(=O)c4ccccc4)CCCCN3[C@H]2CO)cc1,-9,?,1,97*,20,3,6
COc1ccc(S(=O)(=O)N(C)C[C@H]2OCCCC[C@@H](C)Oc3ccc(NC(=O)NC4CCCCC4)cc3C(=O)N([C@@H](C)CO)C[C@@H]2C)cc1,-73,96*,0,90,37,-9,-2
Cc1noc(C)c1S(=O)(=O)Nc1cccc2c1O[C@@H](CN(C)CC1CC1)[C@@H](C)CN([C@@H](C)CO)C2=O,17,-22,-2,nt,nt,nt,nt
O=C(C[C@H]1C=C[C@@H](NC(=O)Nc2ccccc2F)[C@H](CO)O1)NCc1ccc(Cl)cc1,-9,45,-1,nt,nt,nt,nt
O=C(N[C@@H]1CC[C@@H](CCNC(=O)C2CCCC2)O[C@H]1CO)c1ccccn1,-10,nt,-3,nt,nt,nt,nt
C[C@H](CO)N1C[C@H](C)[C@H](CN(C)C(=O)C2CC2)Oc2cc(-c3ccccc3)ccc2S1(=O)=O,9,63,-8,nt,nt,nt,nt
COc1ccc(CN(C)C[C@@H]2OCCCC[C@@H](C)Oc3ccc(NS(=O)(=O)c4ccc(Cl)cc4)cc3C(=O)N([C@H](C)CO)C[C@H]2C)cc1,-56,?,-6,105*,84,27,103*
C[C@@H]1CN([C@H](C)CO)C(=O)Cc2cc(NC(=O)c3ccncc3)ccc2O[C@@H]1CN(C)C(=O)NC1CCCCC1,21,-10,3,nt,nt,nt,nt
C[C@H]1CN([C@@H](C)CO)S(=O)(=O)c2ccc(-c3ccccc3F)cc2O[C@@H]1CN(C)Cc1cccnc1,-56,105*,-4,107*,104*,36*,100*
C[C@H](CO)N1C[C@H](C)[C@@H](CN(C)CC2CCCCC2)Oc2c(NS(C)(=O)=O)cccc2C1=O,17,61,4,nt,nt,nt,nt
CC(C)NC(=O)N[C@@H]1C[C@@H]2O[C@H](CO)CC[C@@H]2O[C@@H]1CCc1ccc(-c2ccc(F)cc2)cc1,-26,nt,-5,nt,nt,nt,nt
COc1ccccc1C#Cc1ccc2c(c1)O[C@@H](CN(C)Cc1ccccc1)[C@@H](C)CN([C@H](C)CO)S2(=O)=O,-6,122*,9,107*,113*,-27,-39
C[C@H]1CN([C@@H](C)CO)C(=O)Cc2cc(NC(=O)Nc3ccccc3)ccc2O[C@@H]1CN(C)C(=O)Nc1ccc2c(c1)OCO2,-14,-12,-1,nt,nt,nt,nt
CCCC(=O)N1CCC2(CC1)CN(Cc1nccs1)[C@H](CO)c1[nH]c3cc(OC)ccc3c12,-43,nt,-7,nt,nt,nt,nt
SMILES,Pf Dd2 inh,T cruzi growth-1,C diff HTS,T cruzi growth-2,T cruzi growth-3,NIH3T3 tox,NIH3T3 tox 2
CN(C)C(=O)C[C@H]1CC[C@@H]2[C@H](COc3ccc(NC(=O)C4CC4)cc3C(=O)N2C)O1,23,32,-2,nt,nt,nt,nt
CCC(=O)N(C)C[C@@H]1Oc2cc(/C=C/c3ccccc3)ccc2S(=O)(=O)N([C@@H](C)CO)C[C@@H]1C,-57,58,3,nt,nt,nt,nt
C[C@H](CO)N1C[C@H](C)[C@@H](CN(C)C(=O)c2ccc3c(c2)OCO3)Oc2cc(/C=C/c3ccccc3)ccc2S1(=O)=O,-71,119*,-5,104*,52,8,45*
CN(C)CC(=O)N[C@@H]1CC[C@H](CCNC(=O)C2CC2)O[C@@H]1CO,0,nt,-6,nt,nt,nt,nt
COc1cccc(NC(=O)N(C)C[C@H]2Oc3ncc(/C=C/c4ccccc4)cc3C(=O)N([C@H](C)CO)C[C@H]2C)c1,-1,nt,6,nt,nt,nt,nt
C[C@@H]1CN([C@H](C)CO)C(=O)CCCn2cc(nn2)CO[C@H]1CN(C)C(=O)c1ccc(N2CCN(C)CC2)cc1,-2,-5,-8,nt,nt,nt,nt
O=C(c1ccc(F)cc1)N1CC[C@@H]2[C@H](CO)Nc3ccc(-c4ccccc4F)cc3[C@@H]21,-3,?,6,98*,95,6,85*
Cc1noc(C)c1NC(=O)N[C@@H]1CC[C@H](CC(=O)N2CCN(C)CC2)O[C@H]1CO,4,-18,-2,nt,nt,nt,nt
O=C(C[C@H]1C[C@@H]2c3cc(NC(=O)c4ccc5c(c4)OCO5)ccc3O[C@@H]2[C@@H](CO)O1)NCc1cc(F)ccc1F,-17,52,nt,nt,nt,nt,nt
COc1cccc(S(=O)(=O)N(C)C[C@H]2Oc3ncc(C#CC(C)C)cc3C(=O)N([C@@H](C)CO)C[C@H]2C)c1,-13,109*,-7,82,70,23,49*
COc1cccc(C#Cc2ccc([C@H]3[C@H]4CN(S(=O)(=O)c5ccccc5C)CC(=O)N4[C@H]3CO)cc2)c1,-36,nt,18,nt,nt,nt,nt

# Source: PubChem BioAssay
